# Laboratory results: PubChem BioAssay AID1159580 (chemical genetic matrix, 2015)
# Several values for one entry are separate records, joined by “and”; a condition that tells them apart may be missing. Identical values can stand only once. Among all 5,500 compounds or so, about 2,000 (36%) were called active. About 18% were inconclusive and are not listed. The list shows a part of the results. Unmarked numbers belong to inactive results. Cut-off read from the data, not from the text of the source: active = normalized growth mostly below about 0.91 (no sharp cut-off); inconclusive = no clear call, values can overlap the other calls; inactive = mostly above about 0.92.
# Assay: chemical genetic growth profiling, strain panel (AID 1159580);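 note: tested at 20 µM; growth read once vehicle control cultures reached saturation at 30 °C; 1 = growth at the plate median or of vehicle wells; lower values mean less growth of the strain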
# Settings: S. cerevisiae deletion strains, growth OD
smiles,measurement,setting,value
CC12CCCC(O)(C1)C1CC(C)(C)C1CC2 (configuration not stated),normalized growth,"locus YAL013W, strain DEP1, hits give low values",1.02
same,normalized growth,"locus YAL021C, strain ccr4, hits give low values",1
same,normalized growth,"locus YAL026C, strain drs2, hits give low values",1
same,normalized growth,"locus YAL030W, strain snc1, hits give low values",0.985
same,normalized growth,"locus YBL061C, strain skt5, hits give low values",0.993
same,normalized growth,"locus YBR009C, strain hhf1, hits give low values",0.947
same,normalized growth,"locus YBR021W, strain FUR4, hits give low values",1
same,normalized growth,"locus YBR023C, strain chs3, hits give low values",0.951
same,normalized growth,"locus YBR171W, strain sec66, hits give low values",0.987
same,normalized growth,"locus YBR229C, strain ROT2, hits give low values",1
same,normalized growth,"locus YBR231C, strain swc5, hits give low values",0.977
same,normalized growth,"locus YBR279W, strain paf1, hits give low values",0.959
same,normalized growth,"locus YCL011C, strain gbp2, hits give low values",0.965
same,normalized growth,"locus YCL016C, strain dcc1, hits give low values",0.971
same,normalized growth,"locus YCL029C, strain bik1, hits give low values",1
same,normalized growth,"locus YCL061C, strain MRC1, hits give low values",0.962
same,normalized growth,"locus YCL069W, strain vba3, hits give low values",0.998
same,normalized growth,"locus YCR088W, strain abp1, hits give low values",0.993
same,normalized growth,"locus YDL005C, strain med2, hits give low values",1
same,normalized growth,"locus YDL035C, strain GPR1, hits give low values",1
same,normalized growth,"locus YDL040C, strain nat1, hits give low values",0.997
same,normalized growth,"locus YDL074C, strain BRE1, hits give low values",1.03
same,normalized growth,"locus YDL101C, strain DUN1, hits give low values",1.03
same,normalized growth,"locus YDL134C, strain PPH21, hits give low values",1.03
same,normalized growth,"locus YDL185W, strain tfp1, hits give low values",1.02
same,normalized growth,"locus YDL192W, strain arf1, hits give low values",0.984
same,normalized growth,"locus YDR001C, strain nth1, hits give low values",1
same,normalized growth,"locus YDR069C, strain doa4, hits give low values",0.951
same,normalized growth,"locus YDR101C, strain arx1, hits give low values",0.985
same,normalized growth,"locus YDR137W, strain rgp1, hits give low values",0.8 (active)
same,normalized growth,"locus YDR159W, strain sac3, hits give low values",0.841 (active)
same,normalized growth,"locus YDR162C, strain NBP2, hits give low values",0.997
same,normalized growth,"locus YDR195W, strain ref2",0.949
same,normalized growth,"locus YDR297W, strain sur2, hits give low values",0.927
same,normalized growth,"locus YDR318W, strain mcm21, hits give low values",1.02
same,normalized growth,"locus YDR334W, strain swr1, hits give low values",1.04
same,normalized growth,"locus YDR335W, strain msn5, hits give low values",1
same,normalized growth,"locus YDR388W, hits give low values",1.01
same,normalized growth,"locus YDR392W, strain spt3, hits give low values",0.37 (active)
same,normalized growth,"locus YDR502C, strain sam2, hits give low values",1.05
same,normalized growth,"locus YEL003W, strain gim4, hits give low values",0.942
same,normalized growth,"locus YEL037C, strain rad23, hits give low values",1
same,normalized growth,"locus YEL061C, strain CIN8 (second series), hits give low values",1
same,normalized growth,"locus YEL061C, strain CIN8, hits give low values",1
same,normalized growth,"locus YER015W, strain faa2, hits give low values",1.01
same,normalized growth,"locus YER016W, strain bim1, hits give low values",0.995
same,normalized growth,"locus YER110C, hits give low values",1.02
same,normalized growth,"locus YER111C, strain swi4, hits give low values",1
same,normalized growth,"locus YER155C, strain BEM2 (second series), hits give low values",0.795 (active)
same,normalized growth,"locus YER155C, strain BEM2, hits give low values",0.994
same,normalized growth,"locus YER167W, strain BCK2, hits give low values",0.992
same,normalized growth,"locus YFR010W, strain ubp6, hits give low values",0.979
same,normalized growth,"locus YGL078C, strain dbp3, hits give low values",1.05
same,normalized growth,"locus YGL086W, strain mad1, hits give low values",1.02
same,normalized growth,"locus YGL167C, strain pmr1, hits give low values",0.999
same,normalized growth,"locus YGL173C, strain kem1, hits give low values",0.977
same,normalized growth,"locus YGL227W, strain vid30, hits give low values",0.998
same,normalized growth,"locus YGL240W, strain doc1, hits give low values",0.915
same,normalized growth,"locus YGL248W, strain PDE1, hits give low values",1.03
same,normalized growth,"locus YGL253W, strain hxk2, hits give low values",0.991
same,normalized growth,"locus YGR135W, strain pre9, hits give low values",1.08
same,normalized growth,"locus YGR252W, strain gcn5, hits give low values",1.09
same,normalized growth,"locus YHR013C, strain ard1, hits give low values",1.01
same,normalized growth,"locus YHR027C, strain rpn1, hits give low values",1
same,normalized growth,"locus YHR030C, strain SLT2, hits give low values",0.945
same,normalized growth,"locus YHR079C, strain IRE1 (second series), hits give low values",1.01
same,normalized growth,"locus YHR079C, strain IRE1, hits give low values",0.971
same,normalized growth,"locus YHR094C, strain hxt1, hits give low values",1.01
same,normalized growth,"locus YHR129C, strain ARP1, hits give low values",1.01
same,normalized growth,"locus YHR142W, strain chs7, hits give low values",0.923
same,normalized growth,"locus YHR200W, strain rpn10, hits give low values",1.04
same,normalized growth,"locus YIL066C, strain RNR3, hits give low values",1.01
same,normalized growth,"locus YIL073C, strain SPO22, hits give low values",1.03
same,normalized growth,"locus YIL125W, strain kgd1, hits give low values",1.01
same,normalized growth,"locus YIR030C, strain dcg1, hits give low values",1.01
same,normalized growth,"locus YJL092W, strain hpr5, hits give low values",0.992
same,normalized growth,"locus YJL095W, strain BCK1 (second series), hits give low values",0.934
same,normalized growth,"locus YJL095W, strain BCK1, hits give low values",1.03 and 0.976
same,normalized growth,"locus YJL115W, strain asf1, hits give low values",1.01
same,normalized growth,"locus YJL129C, strain trk1, hits give low values",0.956
same,normalized growth,"locus YJL134W, strain LCB3, hits give low values",0.995
same,normalized growth,"locus YJL154C, strain vps35, hits give low values",1.01
same,normalized growth,"locus YJL164C, strain tpk1, hits give low values",0.946
same,normalized growth,"locus YJL166W, strain qcr8, hits give low values",0.945
same,normalized growth,"locus YJL168C, strain set2, hits give low values",1.03
same,normalized growth,"locus YJL187C, strain SWE1 (second series), hits give low values",1.04
same,normalized growth,"locus YJL187C, strain SWE1, hits give low values",0.937
